# Data taken from the supplement of paper PMC10849652.
# Targets with a hit are over-represented here; the source holds about 8,800 in all. About 0.5% of all pairs of compound and target were hits.
# Compound: C[C@H](C1=CC=C(C=C1)C(=O)NC2=C3C=CNC3=NC=C2)N
# Assay: log2 fold change, soluble protein after heating vs DMSO (PISA); higher = thermal stabilisation; K562 lysate, 10 uM; active = over 0.2 and 3.5 SD of the protein, either way, in both replicates (recomputed)
# How it was run: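 A 30 min treatment with 10 μM compound was applied to crude K562 extract at 1 mg/mL protein in PBS pH 7.4 with 1 mM MgCl2. Heating for 3 min spanned 48°C-58°C, after which aliquots were pooled, adjusted to 0.5% NP-40 at 4°C and spun at 21,000xg for 90 min. TMTpro 16plex LC-MS/MS of the supernatant, with channel sums equalised, gave values recorded as log-two fold change in thermal stability against solvent controls, from duplicates.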
# UniProt P46020, sequence (P46020 whole entry, looked up): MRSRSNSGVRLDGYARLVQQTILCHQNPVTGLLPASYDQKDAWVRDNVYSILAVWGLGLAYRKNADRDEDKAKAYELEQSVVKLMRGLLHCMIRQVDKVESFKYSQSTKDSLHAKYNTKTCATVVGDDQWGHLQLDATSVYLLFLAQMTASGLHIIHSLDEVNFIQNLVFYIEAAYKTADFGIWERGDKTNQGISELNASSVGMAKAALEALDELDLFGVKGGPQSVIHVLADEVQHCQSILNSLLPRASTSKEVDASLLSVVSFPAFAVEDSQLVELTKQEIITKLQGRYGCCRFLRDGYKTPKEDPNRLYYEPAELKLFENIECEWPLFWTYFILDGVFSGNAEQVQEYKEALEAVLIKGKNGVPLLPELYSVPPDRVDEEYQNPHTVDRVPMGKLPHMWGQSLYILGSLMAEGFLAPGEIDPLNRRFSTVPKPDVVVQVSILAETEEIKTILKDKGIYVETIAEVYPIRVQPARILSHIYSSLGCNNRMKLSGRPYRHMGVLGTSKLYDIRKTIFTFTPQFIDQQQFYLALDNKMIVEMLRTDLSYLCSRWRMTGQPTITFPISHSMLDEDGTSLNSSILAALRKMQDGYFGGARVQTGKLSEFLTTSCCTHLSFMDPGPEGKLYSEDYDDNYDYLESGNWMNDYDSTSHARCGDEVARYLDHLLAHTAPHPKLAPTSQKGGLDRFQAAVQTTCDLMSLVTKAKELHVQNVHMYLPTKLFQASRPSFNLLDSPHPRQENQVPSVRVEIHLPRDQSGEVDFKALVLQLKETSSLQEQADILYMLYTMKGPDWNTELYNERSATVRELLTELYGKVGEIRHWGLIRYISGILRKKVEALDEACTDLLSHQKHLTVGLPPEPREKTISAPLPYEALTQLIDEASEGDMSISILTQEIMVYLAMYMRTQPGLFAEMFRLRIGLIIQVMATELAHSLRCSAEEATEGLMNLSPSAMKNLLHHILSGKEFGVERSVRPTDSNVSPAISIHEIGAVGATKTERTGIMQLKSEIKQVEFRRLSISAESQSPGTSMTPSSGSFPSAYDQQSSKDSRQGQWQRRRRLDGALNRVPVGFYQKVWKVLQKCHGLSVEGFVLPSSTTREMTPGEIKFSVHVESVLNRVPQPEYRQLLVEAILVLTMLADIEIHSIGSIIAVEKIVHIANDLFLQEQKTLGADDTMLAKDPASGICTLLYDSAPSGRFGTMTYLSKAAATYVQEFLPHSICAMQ
# UniProt Q01813, sequence (Q01813 whole entry, looked up): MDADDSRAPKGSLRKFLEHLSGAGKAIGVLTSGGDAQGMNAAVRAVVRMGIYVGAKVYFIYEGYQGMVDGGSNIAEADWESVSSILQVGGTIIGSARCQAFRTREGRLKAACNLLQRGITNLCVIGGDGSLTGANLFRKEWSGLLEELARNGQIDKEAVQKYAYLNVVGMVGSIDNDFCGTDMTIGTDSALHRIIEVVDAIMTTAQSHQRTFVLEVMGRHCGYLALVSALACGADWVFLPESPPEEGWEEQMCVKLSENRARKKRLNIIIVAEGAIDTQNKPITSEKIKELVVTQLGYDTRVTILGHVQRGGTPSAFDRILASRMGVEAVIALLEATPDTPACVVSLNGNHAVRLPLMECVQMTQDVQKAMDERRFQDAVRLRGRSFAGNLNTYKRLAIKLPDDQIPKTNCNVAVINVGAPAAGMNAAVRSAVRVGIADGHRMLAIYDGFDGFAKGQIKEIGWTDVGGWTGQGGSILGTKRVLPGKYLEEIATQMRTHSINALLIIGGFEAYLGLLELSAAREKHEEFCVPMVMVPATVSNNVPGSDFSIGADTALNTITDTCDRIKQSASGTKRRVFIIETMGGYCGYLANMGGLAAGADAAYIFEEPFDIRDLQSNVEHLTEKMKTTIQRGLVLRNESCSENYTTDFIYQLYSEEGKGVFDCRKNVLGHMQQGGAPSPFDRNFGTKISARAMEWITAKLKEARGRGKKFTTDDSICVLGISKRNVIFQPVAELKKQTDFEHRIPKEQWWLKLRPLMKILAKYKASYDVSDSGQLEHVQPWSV
# UniProt P28065, sequence (P28065 whole entry, looked up): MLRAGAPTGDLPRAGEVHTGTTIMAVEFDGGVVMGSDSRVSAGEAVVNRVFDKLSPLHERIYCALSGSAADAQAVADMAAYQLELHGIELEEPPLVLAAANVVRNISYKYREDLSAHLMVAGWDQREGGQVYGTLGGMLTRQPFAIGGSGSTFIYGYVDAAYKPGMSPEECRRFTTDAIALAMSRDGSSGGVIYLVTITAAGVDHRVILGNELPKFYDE
# UniProt Q9BTU6, sequence (Q9BTU6 whole entry, looked up): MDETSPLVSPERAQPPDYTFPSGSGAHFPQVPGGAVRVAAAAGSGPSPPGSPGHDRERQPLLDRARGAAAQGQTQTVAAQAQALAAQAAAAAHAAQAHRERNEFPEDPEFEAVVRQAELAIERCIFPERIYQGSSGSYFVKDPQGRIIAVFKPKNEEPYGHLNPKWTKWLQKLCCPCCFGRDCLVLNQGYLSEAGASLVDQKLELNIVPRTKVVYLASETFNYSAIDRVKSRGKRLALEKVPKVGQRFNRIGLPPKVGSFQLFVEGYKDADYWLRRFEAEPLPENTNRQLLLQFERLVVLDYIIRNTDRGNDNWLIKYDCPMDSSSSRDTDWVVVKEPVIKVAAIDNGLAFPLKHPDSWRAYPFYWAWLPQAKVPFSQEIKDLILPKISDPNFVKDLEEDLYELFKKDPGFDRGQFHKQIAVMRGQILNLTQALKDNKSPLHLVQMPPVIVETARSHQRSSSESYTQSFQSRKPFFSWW
# UniProt Q8N4L2, sequence (Q8N4L2 whole entry, looked up): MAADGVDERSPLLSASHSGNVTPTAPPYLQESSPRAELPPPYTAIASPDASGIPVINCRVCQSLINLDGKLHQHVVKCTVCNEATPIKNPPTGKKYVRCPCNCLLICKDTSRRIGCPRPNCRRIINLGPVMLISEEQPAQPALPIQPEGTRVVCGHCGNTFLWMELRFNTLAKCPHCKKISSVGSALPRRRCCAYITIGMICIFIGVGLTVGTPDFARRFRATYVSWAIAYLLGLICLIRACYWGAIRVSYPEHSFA
# UniProt P15735, sequence (P15735 whole entry, looked up): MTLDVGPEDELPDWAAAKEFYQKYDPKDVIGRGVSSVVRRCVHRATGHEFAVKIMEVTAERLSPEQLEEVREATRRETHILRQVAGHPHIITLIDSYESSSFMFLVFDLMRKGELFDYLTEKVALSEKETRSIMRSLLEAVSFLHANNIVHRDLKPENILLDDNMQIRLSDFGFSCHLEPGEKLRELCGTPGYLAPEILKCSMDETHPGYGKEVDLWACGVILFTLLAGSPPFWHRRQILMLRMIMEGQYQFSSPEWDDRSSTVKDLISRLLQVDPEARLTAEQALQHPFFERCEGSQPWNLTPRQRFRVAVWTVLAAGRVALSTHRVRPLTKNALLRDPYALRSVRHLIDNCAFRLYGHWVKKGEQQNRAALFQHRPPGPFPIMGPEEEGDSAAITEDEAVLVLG
# UniProt P05771, sequence (P05771 whole entry, looked up): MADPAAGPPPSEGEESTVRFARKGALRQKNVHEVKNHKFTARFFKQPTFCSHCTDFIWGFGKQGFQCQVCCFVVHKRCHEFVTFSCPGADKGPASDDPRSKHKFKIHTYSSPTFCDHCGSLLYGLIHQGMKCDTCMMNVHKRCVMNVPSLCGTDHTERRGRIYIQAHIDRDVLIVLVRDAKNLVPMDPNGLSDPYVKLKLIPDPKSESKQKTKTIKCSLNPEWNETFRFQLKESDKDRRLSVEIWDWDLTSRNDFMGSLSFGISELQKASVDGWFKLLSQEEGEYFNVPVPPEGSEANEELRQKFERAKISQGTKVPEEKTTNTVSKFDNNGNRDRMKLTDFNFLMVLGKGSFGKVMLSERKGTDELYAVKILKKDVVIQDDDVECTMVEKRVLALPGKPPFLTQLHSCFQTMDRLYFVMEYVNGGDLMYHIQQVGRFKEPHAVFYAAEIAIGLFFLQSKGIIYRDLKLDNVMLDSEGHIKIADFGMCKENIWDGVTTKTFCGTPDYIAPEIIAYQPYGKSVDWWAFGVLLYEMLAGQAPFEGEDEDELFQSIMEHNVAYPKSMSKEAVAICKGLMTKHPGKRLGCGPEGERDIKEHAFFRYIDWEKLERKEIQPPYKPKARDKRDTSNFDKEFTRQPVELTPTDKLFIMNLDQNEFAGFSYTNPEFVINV
# UniProt O00408, sequence (O00408 whole entry, looked up): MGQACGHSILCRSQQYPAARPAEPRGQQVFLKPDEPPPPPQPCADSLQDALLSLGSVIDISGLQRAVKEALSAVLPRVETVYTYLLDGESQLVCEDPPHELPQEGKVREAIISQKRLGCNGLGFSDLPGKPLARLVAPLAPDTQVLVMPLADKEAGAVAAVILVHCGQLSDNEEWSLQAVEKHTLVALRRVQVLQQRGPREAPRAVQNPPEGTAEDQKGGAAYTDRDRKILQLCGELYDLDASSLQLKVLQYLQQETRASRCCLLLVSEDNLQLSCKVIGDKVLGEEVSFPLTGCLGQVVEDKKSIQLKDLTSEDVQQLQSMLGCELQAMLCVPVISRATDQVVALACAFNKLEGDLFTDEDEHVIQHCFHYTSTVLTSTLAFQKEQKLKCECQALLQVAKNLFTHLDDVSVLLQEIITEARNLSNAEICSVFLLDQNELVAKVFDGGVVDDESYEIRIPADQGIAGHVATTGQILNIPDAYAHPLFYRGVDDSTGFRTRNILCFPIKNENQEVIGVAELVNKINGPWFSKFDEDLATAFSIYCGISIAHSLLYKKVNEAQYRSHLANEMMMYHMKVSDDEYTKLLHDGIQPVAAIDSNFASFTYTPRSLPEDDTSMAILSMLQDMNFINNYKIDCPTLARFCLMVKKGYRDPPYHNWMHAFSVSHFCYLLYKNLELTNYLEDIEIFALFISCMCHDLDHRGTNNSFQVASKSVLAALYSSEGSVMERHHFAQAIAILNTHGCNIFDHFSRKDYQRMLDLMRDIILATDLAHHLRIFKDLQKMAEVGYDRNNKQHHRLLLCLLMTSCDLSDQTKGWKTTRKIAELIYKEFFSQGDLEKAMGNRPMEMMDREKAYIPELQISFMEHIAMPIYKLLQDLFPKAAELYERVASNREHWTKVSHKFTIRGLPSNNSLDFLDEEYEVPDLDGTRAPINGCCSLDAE
row,Target,log2 fold change
1,PHOSPHO2 (UniProt Q8TCD6),-0.063 (inactive)
2,PFKP (UniProt Q01813),0.033 (inactive)
3,PHKG2 (UniProt P15735),0 (inactive)
4,PPCDC (UniProt Q96CD2),-0.342 (active)
5,PDE2A (UniProt O00408),0.05 (inactive)
6,PRKCB isoform 2 (UniProt P05771),-0.012 (inactive)
7,PIP4P2 (UniProt Q8N4L2),0.053 (inactive)
8,PHKA1 (UniProt P46020),-0.042 (inactive)
9,PIK3R2 (UniProt O00459),0.009 (inactive)
10,PSMB9 (UniProt P28065),-0.033 (inactive)
11,PHACTR4 isoform 2 (UniProt Q8IZ21),0.764 (active)
12,PI4K2A (UniProt Q9BTU6),-0.006 (inactive)
13,PDE4DIP isoform 4 (UniProt Q5VU43),-0.069 (inactive)
14,PDXDC1 (UniProt Q6P996),-0.011 (inactive)
15,PPIL2 (UniProt Q13356),-0.011 (inactive)
16,PRRC2A (UniProt P48634),0.011 (inactive)
17,PCBP3 (UniProt P57721),-0.067 (inactive)
